Compound activity deposited in PubChem BioAssay by Sanford-Burnham Center for Chemical Genomics.
CYP2C19 inhib: blockers of cytochrome P450 2C19 activity – biochemical, luminescence, ADME assay, primary screen; P33261; CYP2C19 Supersomes, luciferin-H EGE luminescence, 30 min; inhibition, % at 5 µM; hit rate 21% among 96,000;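 active means CYP2C19 inhibition above a set limit at 5 µM in the primary screen, cut at about 50% in these data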;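 further: plate controls were negative control wells for no effect and 2.5 mM tranylcypromine positive control for full effect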
Target sequence (P33261 whole entry, looked up): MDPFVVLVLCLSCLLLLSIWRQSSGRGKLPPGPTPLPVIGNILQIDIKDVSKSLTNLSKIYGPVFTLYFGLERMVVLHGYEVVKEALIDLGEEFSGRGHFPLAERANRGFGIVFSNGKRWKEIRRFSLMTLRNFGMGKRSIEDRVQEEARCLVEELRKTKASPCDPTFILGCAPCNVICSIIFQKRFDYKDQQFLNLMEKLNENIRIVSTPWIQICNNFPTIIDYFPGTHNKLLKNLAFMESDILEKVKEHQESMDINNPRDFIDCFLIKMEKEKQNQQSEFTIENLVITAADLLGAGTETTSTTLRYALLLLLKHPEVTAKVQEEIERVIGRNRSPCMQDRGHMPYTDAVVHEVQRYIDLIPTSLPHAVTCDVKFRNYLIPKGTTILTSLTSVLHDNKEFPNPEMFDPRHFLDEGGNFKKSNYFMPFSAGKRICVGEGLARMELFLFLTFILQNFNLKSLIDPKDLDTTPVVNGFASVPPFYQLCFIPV
CYP2C19 activ: human CYP2C19 activators, primary screen, biochemical, luminescence. 96,000 tested, under 10 active. activation factor at 5 µM. Cytochrome P450 2C19 (Homo sapiens), P33261. recombinant CYP2C19, luciferin-H EGE luminescence; hits give high values; 0 = fully inhibited enzyme, 1 = untreated enzyme;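 active means activation factor of at least 2 at 5 µM in the primary screen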;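 further: 0 = wells with 2.5 mM tranylcypromine and 1 = vehicle-only wells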
CYP2C9 act: human CYP2C9 activators, primary screen, biochemical, luminescence | recombinant CYP2C9, luciferin-H conversion; hits give high values; factor 1 = untreated enzyme, 0 = blocked | activation factor at 5 µM | hit rate 1.4% among 96,000;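 active means activation factor of 2 or more for CYP2C9 at a 5 µM dose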;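 further: 0 = sulfaphenazole-blocked wells and 1 = vehicle-only wells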
CYP2C9 inhib: blockers of cytochrome P450 2C9 activity – biochemical, luminescence, ADME assay, primary screen | P11712 | CYP2C9 Supersomes, luciferin-H conversion | inhibition, % at 5 µM | hit rate 20% among 96,000 | AID 777, 2007;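 active means blocking of liver enzyme CYP2C9 beyond about 50% at 5 µM, limit read from the data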
Active calls of the source: *. This is a sample that favours compounds with a hit; in the whole collection about 31% have one here.

SMILES	CYP2C19 inhib	CYP2C19 activ	CYP2C9 act	CYP2C9 inhib
CCn1c(COc2ccc(C)cc2)nnc1SCC(=O)C(C)(C)C	49.7	0.5	0.5	51.1*
CCOC(=O)c1c(-c2cccs2)csc1NC(=O)CN(CC)CC	38.2	0.6	0.2	75.4*
Cc1cccc(N2CCN(C(=O)Cn3sc4nc(C)cc(C)c4c3=O)CC2C)c1 (stereo not drawn)	26.1	0.7	0.5	53.6*
CN(C)S(=O)(=O)c1ccc(C(=O)Nc2ccc(CCC(=O)N3CCCC3)cc2)cc1	15.7	0.8	0.4	59.1*
COc1cc(C(=O)N2CCCN(c3nc4cc(C)ccc4cc3C#N)CC2)cc(OC)c1OC	21.5	0.8	0.8	22.1
CCOc1cc(S(=O)(=O)NC2CC2)c(OCC)cc1-n1cnnn1	79.9*	0.2	0	95.3*
CCOC(=O)C1CCN(C(=O)COc2cc(C)c(Br)cc2C)CC1	91.4*	0.1	0.5	48.4
CCN=C1SC(CC(=O)NCCc2ccc(OC)c(OC)c2)C(=O)N1CC (stereo not drawn)	16.7	0.8	0.8	22.4
O=C1CCSc2ccc(Cl)cc2N1Cc1ccc(Cl)cc1	19.5	0.8	0.8	23.7
CCN(CC)CCCNC(=O)N[C@@H](Cc1ccccc1)C(=O)O	-13.5	1.1	1.1	-14.6
Cc1ccc(-n2nc3ccc(NC(=O)c4ccc5c(c4)OCO5)cc3n2)cc1	5.5	0.9	0.8	17.2
CCCOC(=O)c1ccc(NC(=O)c2cnccn2)cc1	9.8	0.9	0.8	21.8
Cc1cccc(OCC(=O)N2CCC(c3ccccc3)C2)c1 (stereo not drawn)	45.9	0.5	0.9	14.3
COc1cccc(/C(O)=C2/C(=O)C(=O)N(CCN3CCOCC3)C2c2cccs2)c1 (stereo not drawn)	18.4	0.8	0.9	10.5
CN(C)S(=O)(=O)c1cccn1-c1ncc(C(F)(F)F)cc1Cl	38.6	0.6	0.6	44.6
Cc1cccc(C(=O)N/N=C/c2ccc(OCC(=O)N3CCCCC3)cc2)c1	9.0	0.9	0.8	24.2
COC(=O)c1ccccc1NC(=O)CCS(=O)(=O)c1ccc(Br)s1	61.9*	0.4	1.1	-5.5
O=C(c1cc2nc(-c3ccco3)cc(C(F)(F)F)n2n1)N1CCN(Cc2ccccc2)CC1	47.0	0.5	0.4	63.8*
Cc1ccc(-c2nnc(Nc3ccccc3)c3ccccc23)cc1S(=O)(=O)NCC1CCCO1 (stereo not drawn)	56.2*	0.4	0.4	64.5*
CCCCOCCCNC(=O)Cc1ccccc1OC	73.0*	0.3	1	-1.1
CC(=O)NC1(c2ccc(F)cc2)CCN(C(=O)Nc2ccc(F)cc2F)CC1	44.8	0.6	0.8	21.3
O=c1[nH]cnc2c1C1(CCCC1)Cc1ccccc1-2	88.3*	0.1	0.8	22.4
Cc1ccc(C(=O)N(Cc2ccc3c(c2)OCO3)Cc2nc3ccccc3c(=O)[nH]2)cc1	45.2	0.5	0.6	39.3
O=C(c1cccnc1)N1CCN(Cc2ccc3c(c2)OCO3)CC1	40.5	0.6	1.1	-12.2
CC1CC(C)CN(C(=O)CSc2nc(Cc3cccs3)nc3ccccc23)C1 (stereo not drawn)	27.6	0.7	0.3	71.6*
SMILES	CYP2C19 inhib	CYP2C19 activ	CYP2C9 act	CYP2C9 inhib
NCCc1nnc(SCc2ccc(F)cc2)o1	90.2*	0.1	0.3	74.8*
O=[N+]([O-])/C=C/c1cn(Cc2ccc(F)cc2)c2ccccc12	46.3	0.5	0.9	13.1
COc1ccc(C(C(=O)NC2CCCC2)N(Cc2ccc(C)cc2)C(=O)c2ccn[nH]2)cc1OC (stereo not drawn)	12.9	0.9	0.8	19.6
CCCCC(=O)NC1(C(F)(F)F)C(=O)Nc2c1c(=O)n(C)c(=O)n2C (stereo not drawn)	10.9	0.9	1	0.3
CC(NC(=O)c1ccc(CS(=O)(=O)c2ccc(Cl)cc2)o1)c1ccc2c(c1)OCCO2 (stereo not drawn)	49.6	0.5	0.3	73.7*
CC(C)CN(Cc1c(O)ccc2c3c(c(=O)oc12)CCC3)CC(C)C	10.7	0.9	0.7	34.4
CCOC(=O)c1cc2occc2n1CCCN1C(=O)c2ccccc2C1=O	20.8	0.8	0.1	86.7*
COc1ccc(-c2nn(CC(=O)N3CCCCC3)c(=O)c3ccccc23)cc1	-4.2	1	0.6	43.0
O=C(NCc1cccs1)C1CCCN(S(=O)(=O)c2ccc(Br)s2)C1 (stereo not drawn)	-3.4	1	1.3	-30.6
COc1ccc(C(=O)CC(c2ccccc2)C2CCCCC2=O)cc1 (stereo not drawn)	20.3	0.8	0.3	72.6*
O=C(Cn1nnc2c(sc3nc4c(c(-c5ccccc5)c32)CCC4)c1=O)c1ccccc1	-13.0	1.1	0.9	6.4
Cc1onc(-c2ccccc2)c1C(=O)Nc1nnc(COc2ccc(Cl)cc2)s1	54.0*	0.5	0	97.9*
CCn1c(SCc2cccc(C)c2)nnc1-c1ccccc1	97.3*	0	1	4.6
CCc1c(C)nc2ncnn2c1N1CCC(C(=O)N2CCN(c3ccccc3)CC2)CC1	19.3	0.8	1	3.1
COc1ccc(C(=O)Nc2cccc3cccnc23)cc1OC	21.7	0.8	1.3	-25.9
Cc1ccc2[nH]c3c(c2c1)CN(C(=O)CN1CC(C)OC(C)C1)CC3 (stereo not drawn)	70.7*	0.3	0.6	35.1
Cc1ccc(CN2CN(S(=O)(=O)c3cccs3)c3nc4ccccc4nc32)cc1	-5.7	1.1	0.4	55.8*
COc1cc(NC(=O)COC(=O)c2nc3nc(C)cc(C)n3n2)cc(OC)c1	-2.6	1	0.9	9.7
C=CCn1c(SC(CCO)C(=O)NCc2ccco2)nc2sc3c(c2c1=O)CCC3 (stereo not drawn)	13.0	0.9	0.4	55.6*
CCOC(=O)Nc1sc2nc(C)cc(C)c2c1-n1cccc1	45.3	0.5	0.3	65.6*
COCCn1c(C2CCCCC2)nc2sc3ccccc3c(=O)c2c1=O	61.4*	0.4	0.2	76.7*
CC(=O)c1cccc(NC2c3ncccc3C(=O)N2Cc2ccco2)c1 (stereo not drawn)	83.0*	0.2	0.9	8.9
CCn1c(SCC(=O)OC2CCCCC2)nc2ccccc2c1=O	86.6*	0.1	0.2	76.9*
COc1cc2c(cc1NC(=O)c1cc(-c3ccncc3)nc3ccc(C)cc13)oc1ccccc12	61.0*	0.4	0.1	86.6*
COc1ccc(OCCCC(=O)NC(C)c2ccccc2)cc1 (stereo not drawn)	56.9*	0.4	1.4	-36.0
SMILES	CYP2C19 inhib	CYP2C19 activ	CYP2C9 act	CYP2C9 inhib
Cc1cc(C)c2oc(-c3ccc(C)c(NC(=S)NC(=O)/C=C/c4ccco4)c3)nc2c1	97.1*	0	0.5	45.1
Cc1cc(C(=O)CSc2nc3ccccc3c(=O)n2C)c(C)n1Cc1ccc2c(c1)OCO2	76.2*	0.2	0.2	84.7*
CCOC(=O)c1csc(NC(=O)CSc2nnnn2-c2ccc(OC)cc2)n1	-15.7	1.2	1.2	-16.1
COc1ccccc1N1CCN(C(c2cccs2)C(C)NS(=O)(=O)c2ccccc2)CC1 (stereo not drawn)	72.3*	0.3	0.1	85.8*
Cc1cc(C)c(C)c(OCC(=O)N2CCCCCC2)c1	29.9	0.7	1.4	-38.6
O=C(CSc1nnc(-c2ccccc2)o1)NC1CCCCC1	83.2*	0.2	0.5	47.7
CCCc1nc2c(=O)[nH]c3ccccc3c2o1	9.2	0.9	1	-0.1
Cc1ccc(SCCC(=O)N2CCCC2)cc1	90.5*	0.1	0.5	49.4
CCn1c(COc2ccccc2OC)nnc1SCC#N	15.9	0.8	1.8	-75.4
Cc1nc2ccccc2nc1OCC(=O)NCc1ccc2c(c1)OCO2	51.1*	0.5	0.9	10.9
